Experimental data as given in the supplement of paper PMC10933113.
Counter-ions that a name gives are not always drawn. ± gives the uncertainty stated by the source.

system: THP-1; assay: CD54 surface expression induction over DMSO control (% over DMSO); higher = stronger dendritic cell activation; details: exposure time: 24 h
Experimental: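 hCLAT-like CD54 and CD86 surface expression on THP1 cells after 24 h exposure at a single concentration (highest non-cytotoxic concentration, or 100-200 µM if not cytotoxic). Flow cytometry (iQue) was run on 5,000 live cells.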

SMILES | CD54 surface expression induction
CCOCN(C(=O)CCl)c1c(C)cccc1CC [Acetochlor] (10 µM) | 104 ± 21
CCC(C)(CC)c1cc(NC(=O)c2c(OC)cccc2OC)on1 [Isoxaben] (200 µM) | -4.09 ± 5.1
Nc1ccc(-c2ccccc2)cc1 [4-Biphenylamine hydrochloride] (100 µM) | -0.07 ± 4.1
O=C(O)c1ccc(=O)[nH]c1 [6-Hydroxynicotinic acid] (100 µM) | -3.56 ± 0.01
Cc1ccc2c(c1N)C(=O)c1ccccc1C2=O [1-Amino-2-methylanthraquinone] (100 µM) | 131 ± 21
NNC(N)=S [Thiosemicarbazide] (10 µM) | -1.62 ± 1.6
O=C(CCl)CCl [1,3-Dichloropropanone] (200 µM) | -1.2 ± 0.3
Nc1ccc2ccccc2c1 [2-Naphthylamine] (100 µM) | 10.3 ± 0.75
O=C(N/N=C/c1ccc([N+](=O)[O-])o1)c1cc([N+](=O)[O-])cc([N+](=O)[O-])c1O [Nifursol] (200 µM) | 24.5 ± 8
CC(C)(C)C(=O)CCl [1-Chloro-3,3-dimethyl-butan-2-one] (200 µM) | -19.8 ± 13
C=CC(=O)OCC(COC(=O)C=C)(COC(=O)C=C)COC(=O)C=C [Pentaerythritol tetraacrylate] (10 µM) | 1.03 ± 1.9
O=C(O)c1ccccc1C(=O)Nc1cccc2ccccc12 [Naptalam*] (200 µM) | 183 ± 32
CCOC(=O)CC(SP(=S)(OC)OC)C(=O)OCC (stereo not given) [Malathion] (100 µM) | 3.59 ± 5.1
O=[N+]([O-])c1cc(C(F)(F)F)c(Cl)c([N+](=O)[O-])c1Cl [2,4-Dichloro-1,3-dinitro-5-(trifluoromethyl)benzene] (10 µM) | 4.56 ± 5.6
c1cc(OCC2CO2)cc(OCC2CO2)c1 (stereo not given) [Diglycidyl resorcinol ether (DGRE)] (10 µM) | -3.16 ± 4.6
COP(=O)(OC)OC(Br)C(Cl)(Cl)Br (stereo not given) [Naled] (100 µM) | 3.64 ± 4.3
CN(C)S(=O)(=O)N(SC(F)(Cl)Cl)c1ccccc1 [Dichlofluanid] (10 µM) | 35.6 ± 3.1
Nc1ccc(Cl)cc1N [4-Chloro-1,2-diaminobenzene*] (200 µM) | 233 ± 36
CCCCOCN(C(=O)CCl)c1c(CC)cccc1CC [Butachlor] (10 µM) | -3.73 ± 3.2
Fc1ccc(Oc2ccnc3cc(Cl)cc(Cl)c23)cc1 [Quinoxyfen] (200 µM) | -12.7 ± 1

SMILES | CD54 surface expression induction
Nc1ccc([N+](=O)[O-])cc1N [4-Nitro-1,2-phenylenediamine] (100 µM) | 7.46 ± 2
CCC(C)(c1ccc(O)cc1)c1ccc(O)cc1 [Bisphenol B] (200 µM) | 3.9 ± 0.67
COc1ccc(O)c(C(C)(C)C)c1 [2-tert-Butyl-4-methoxyphenol] (200 µM) | 0.6 ± 0.57
COP(=S)(OC)Oc1nc(Cl)c(Cl)cc1Cl [Chlorpyrifos-methyl] (200 µM) | 20.5 ± 8.1
CC(C)CC(C)Nc1ccc(Nc2ccccc2)cc1 (stereo not given) [N-(1,3-Dimethylbutyl)-N'-phenyl-p-phenylenediamine] (10 µM) | 6.74 ± 24
c1cc(OCC2CO2)ccc1Cc1ccc(OCC2CO2)cc1 (stereo not given) [Bis[4-(glycidyloxy)phenyl]methane] (100 µM) | 6.35 ± 4.5
S=C=NCc1ccccc1 (10 µM) | 10.5 ± 7.8
CCOP(=S)(OCC)Oc1cnc2ccccc2n1 [Quinalphos] (200 µM) | -1.41 ± 9
Nc1ccc(N)cc1 [1,4-Benzenediamine] (10 µM) | 30.8
O=[N+]([O-])c1c(Cl)c(Cl)c(Cl)c(Cl)c1Cl [Pentachloronitrobenzene] (100 µM) | 14.3 ± 4.8
CCCOC/C(=N\c1ccc(Cl)cc1C(F)(F)F)n1ccnc1 [Triflumizole] (10 µM) | -3.38 ± 6.6
CCc1cccc(CC)c1N(COC)C(=O)CCl [Alachlor] (100 µM) | 26.5 ± 9.3
CN(C)c1ccc(N)cc1 [N,N-Dimethyl-p-phenylenediamine] (100 µM) | 30.8 ± 7.3
c1ccc2sc(SNC3CCCCC3)nc2c1 [N-Cyclohexyl-2-benzothiazolesulfenamide] (100 µM) | -15.5 ± 5.8
OC[P+](CO)(CO)CO [Tetrakis(hydroxymethyl)phosphonium SO4] (100 µM) | 8.38 ± 1.4
NCCc1ccc(O)cc1 [Tyramine] (100 µM) | -4.6 ± 1.1
Nc1cc(Cl)ccc1O [2-Amino-4-chlorophenol] (200 µM) | 89.8 ± 6.4
CCOP(=S)(OCC)SC(CCl)N1C(=O)c2ccccc2C1=O (stereo not given) [Dialifor] (100 µM) | -4.61 ± 27
O=C1C(Cl)=C(Cl)C(=O)C(Cl)=C1Cl [Chloranil] (100 µM) | 17.4 ± 13
CN(C)c1ccc(N(C)C)cc1 [*N,N,N',N'-Tetramethyl-p-phenylenediamine] (200 µM) | 91.8 ± 6
